TMEM16A act: activates or potentiates the mouse TMEM16A chloride channel; HEK293 TMEM16A/YFP-H148Q/I152L, iodide quench fluorescence; stronger effect = lower value; AID 623877; 0.3% of 340,000 active; B-score at 10 µM; Q8BHY3;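 active = fluorescence-ratio B-score plate-corrected deviation score at least 3 library SD below zero, with starting fluorescence score within 5 deviations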;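 note: channel opened by trigger with iodide after compound preincubation; score built on the fluorescence ratio of max minus min over baseline; more negative score means more quench and so TMEM16A activation or potentiation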
ANO1 block: mouse TMEM16A channel inhibition, primary screen. Q8BHY3. normalized B-score (activity score, 25-100; higher = stronger inhibition) at 10 µM. 1.2% of 310,000 active. HEK293 TMEM16A/YFP iodide influx fluorescence, ionomycin. AID 588511;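 active = ratio plate-corrected score three or more library SD toward inhibition, starting fluorescence score within five deviations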;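 note: score derived from kinetic fluorescence span divided by baseline fluorescence per well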
NR3A LBD binder: NR3A (human) ligand-binding domain modulation | NR3A LBD differential scanning fluorimetry, Tm shift; 0% = protein alone, 100% = glycine-bound protein | AID 1259313 | Tm shift relative to glycine control, % at 25 µM | 2.5% of 340,000 active;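 active = melting temperature shift of at least 10% of the positive control shift, at one fixed dose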
CRFBP-R2 block: CRF-BP/CRF-R2 complex antagonism; inhibition, % at 11.8 µM; HEK293 CRF-R2/CRF-BP, CRF-induced calcium fluorescence; AID 588475; 0.59% of 350,000 active;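 active = inhibition of the ligand-induced calcium signal above about 50% at the single tested concentration, limit read from the data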
CRFR2-BP ag: CRF-BP/CRF-R2 complex agonism. activation, % at 13.2 µM. 0.46% of 350,000 active. HEK293 CRF-R2/CRF-BP, calcium dye fluorescence (FLIPR); percent of saturating CRF peptide response;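 active = activation of at least 50%, plus an integration ratio under a set limit after plate pattern correction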;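 note: plate controls were neutral control wells without compound for no effect and CRF at EC100 for full effect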
MPTP inh: blocks calcium-induced mitochondrial swelling. AID 602449. isolated mouse mitochondria, Ca2+ swelling absorbance, 30 min. 1.4% of 360,000 active. inhibition, % at 10 µM;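 active = inhibition of 50% or more, scaled per plate between neutral and stimulator controls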;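 note: 0% = DMSO wells given calcium and 100% = 1 mM EGTA wells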
Active calls of the source: *; i = inactive; . = not tested or not shown. The list is not random: actives were taken first. Their share in the collection is about 5.1%.

SMILES	TMEM16A act	ANO1 block	NR3A LBD binder	CRFBP-R2 block	CRFR2-BP ag	MPTP inh
O=C(CC(=O)c1ccccc1O)c1cccc(F)c1	i	i	23*	-13	34	7
O=S(=O)(NC1CCCCC1N1CCN(c2ccc(F)cc2)CC1)c1ccc(Cl)cc1 (stereo unspecified)	-34*	i	2	-79	105*	0
COc1cc(/C=N/c2oc(-c3ccccc3)cc2C#N)ccc1O	i	i	33*	2	-1	0
Cc1ccc(CCNC(=O)C2CCCN(S(=O)(=O)N3CC(C)CC(C)C3)C2)cc1 (stereo unspecified)	i	i	0	85*	1	0
CCOC(=O)N1CCN(C(=O)c2ccc(OC)c(OC)c2)CC1	i	i	2	39	-1	0
CC(C)(C)c1cc(NC(=O)COC(=O)c2ccc(O)cc2O)n(-c2ccccc2)n1	i	i	-5	12	-3	-3
Oc1ccc(-c2[nH]ncc2-c2cnn(-c3ccccc3)c2)c(O)c1	i	i	-1	-7	0	0
O=C1C=CC(=O)N1c1ccccc1N1C(=O)C=CC1=O	i	.	0	97*	4	2
CCCn1c(=O)c2ccccc2n2c(SCCOc3ccc(OC)cc3)nnc12	i	i	11*	3	3	2
Cc1ccc(S(=O)(=O)c2nc(S(C)(=O)=O)sc2N2CCOCC2)cc1	i	i	0	95*	2	-2
C[C@@H](C(=O)NCCc1ccccc1)N1C(=O)N2CCc3c([nH]c4ccccc34)[C@@]2(C)C1=O	i	i	-2	-9	2	1
Cc1cccc(OCCCCCNCCO)c1	i	i	1	-5	-1	1
O=C(O)C1=CC[C@@H](c2ccc(Cl)cc2)N(S(=O)(=O)c2ccc(Cl)cc2)[C@H]1c1cccc(Cl)c1	i	100*	-14	28	11	3
COCCN(C(=O)COC(=O)c1ccc2ccccc2c1)c1c(N)n(Cc2ccccc2)c(=O)[nH]c1=O	.	.	.	4	-2	1
COc1ccc(-c2cc(C(F)(F)F)nc(SCC(=O)N3CC(C)OC(C)C3)n2)cc1OC (stereo unspecified)	-4.6*	.	-1	-3	-1	-4
O=C(NCCSc1ccccn1)c1ccc(Cl)cc1	i	i	1	-10	2	-2
CN(C)S(=O)(=O)c1cc(NC(=O)COC(=O)CCSc2ccc(Cl)cc2)ccc1Cl	i	i	13*	-5	1	2
Cc1onc(-c2c(Cl)cccc2Cl)c1C(=O)Nc1ccc(C(N)=O)cc1	i	i	-2	-13	0	2
Cc1ccc(C(=O)O/N=C(\N)c2cccc([N+](=O)[O-])c2)cc1	i	i	13*	-9	-1	0
CCN(CC)S(=O)(=O)c1ccc(Oc2ccccc2OC)cc1	i	i	-2	1	0	0
N#C/C(=C\c1ccc(C(=O)O)cc1)c1ccccn1	i	i	0	12	0	0
O=C(CCCOc1ccc(Cl)cc1)Nc1cccc(C(=O)O)c1	i	i	0	84*	-2	0
Cc1cc2nc(N3C(=O)CNC3=S)sc2cc1C	i	i	5	12	2	-2
CC(Oc1ccc(F)cc1F)C(=O)NNC(=S)NCC1CCCO1 (stereo unspecified)	i	i	-1	5	0	0
COc1ccc(NS(=O)(=O)c2ccc(NC(=O)CCNS(=O)(=O)c3ccc(C)cc3)cc2)cc1	i	i	10*	-74	26	3
SMILES	TMEM16A act	ANO1 block	NR3A LBD binder	CRFBP-R2 block	CRFR2-BP ag	MPTP inh
CC(C)Oc1ccc(/C=N/NC(=O)c2nnn(-c3nonc3N)c2CN(C)c2ccccc2)cc1	i	i	11*	-14	0	-2
CCN(CC)C(=O)Oc1cc(=O)n(C)c2ccccc12	i	i	25*	-6	1	-4
CC(O)(c1cccnc1)c1nc(-c2cc(F)cc(F)c2)cs1 (stereo unspecified)	.	.	.	.	.	1
CCOC(=O)c1cnc(-n2nc(C)cc2C)nc1NCc1ccccc1	i	100*	-3	12	0	5
CCOc1ccc(C(=O)Nc2ccc(Cl)cn2)cc1Cl	i	i	25*	56*	0	1
COc1cc(/C=C/c2nc3ccccc3s2)cc(OC)c1O	-6.9*	i	0	-12	1	2
Cc1ccc(-c2[nH]ncc2/C=N/n2c(C)nc3ccccc3c2=O)cc1	i	i	-2	-10	0	0
CCOc1ccccc1NC(=S)N1CCN(c2ccc(OC)cc2)CC1	i	i	10*	9	-2	-2
COc1ccc(C(=O)NCC2CCCO2)cc1 (stereo unspecified)	i	i	12*	1	-1	-4
Cc1cc(C(=O)Nc2ccc(S(=O)(=O)N3CCOCC3)cc2)c(C)o1	i	i	1	14	0	-1
Cc1cc(Cl)ccc1OC(C)C(=O)Nc1cccc(S(=O)(=O)N2CCOCC2)c1 (stereo unspecified)	.	.	.	-7	0	2
O=C(/C=C/c1cccc([N+](=O)[O-])c1)Nc1ccc(NC(=O)c2cccs2)cc1	i	i	25*	-5	-1	2
Fc1ccccc1-c1ccc(/C=N/Nc2nc3ccccc3[nH]2)o1	i	i	21*	3	1	15
Cc1ccccc1-n1cc(C(=O)c2cc(Cl)ccc2O)cc(C#N)c1=O	i	i	-2	-14	-2	40
Cc1nc(SCC(=O)NCC2CCCO2)c2c3c(sc2n1)CCC3 (stereo unspecified)	i	i	20*	-9	0	1
O=[N+]([O-])c1ccc(-c2ccc(/C=N/Nc3nc(N4CCCC4)nc(N4CCCC4)n3)o2)cc1	i	i	1	-113	129*	0
CCCCc1ccc(-c2csc(/C(C#N)=C\c3ccc(C)o3)n2)cc1	i	i	-1	-28	3	14
Cc1cccc(NC(=O)CSc2nnc(CSc3nc(C)cc(C)n3)o2)c1	i	i	5	2	7	1
